The list is not random: actives were taken first. Their share in the collection is about 3%.
LmPK inhibitor: inhibitors of Leishmania mexicana pyruvate kinase. Potency, µM (titrated, usually from 57.5 µM), actives largely listed as inhibitors. Q27686. purified LmPK, Kinase-Glo ATP luminescence, 1 h. 290,000 compounds, 0.37% hits
Target sequence (Q27686 whole entry, looked up): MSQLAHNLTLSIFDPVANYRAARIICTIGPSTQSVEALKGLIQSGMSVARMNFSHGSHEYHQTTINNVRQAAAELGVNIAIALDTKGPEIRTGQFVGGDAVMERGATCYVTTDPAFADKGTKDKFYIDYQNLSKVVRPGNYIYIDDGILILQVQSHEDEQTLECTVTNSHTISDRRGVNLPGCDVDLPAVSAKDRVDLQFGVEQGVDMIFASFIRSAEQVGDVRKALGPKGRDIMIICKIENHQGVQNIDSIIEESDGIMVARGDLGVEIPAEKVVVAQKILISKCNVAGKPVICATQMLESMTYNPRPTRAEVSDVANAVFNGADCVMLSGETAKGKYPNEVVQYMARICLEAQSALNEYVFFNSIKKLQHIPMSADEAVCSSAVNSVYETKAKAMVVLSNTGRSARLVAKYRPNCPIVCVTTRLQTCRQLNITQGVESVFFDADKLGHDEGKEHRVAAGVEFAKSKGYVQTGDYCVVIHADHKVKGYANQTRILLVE
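0.1 nM LmPK, 0.5 mM PEP, 0.1 mM ADP; 50 mM imidazole pH 7.2, 7 mM MgCl2, 50 mM KCl; 1 h RT. Kinase-Glo luminescence readout, normalized to no-enzyme (full inhibition) and uninhibited wells.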
RE007 growth inh: less growth of the S. pombe RE007 Vpr strain; 360,000 compounds, 0.21% hits; S. pombe RE007 Vpr strain, BacTiter-Glo ATP luminescence, 24 h; Potency, µM (titrated, usually from 92.2 µM), hits mostly inhibitors; active = well fitted falling curve with a large enough effect; inconclusive = small, poorly fitted or top-dose-only effect; inactive = no such curve, though single readings can be large or run the other way; note: nearly all actives have a fitted effect of over 50% in size
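Fission yeast strain RE007, carrying one chromosomally integrated HIV-1 vpr copy, was seeded at OD 0.01 in PMG+AL medium with 23 nL pinned compound. After 24 h at 30 °C and 99% humidity, viability was read by BacTiter-Glo luminescence.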
Sm TGR block: inhibitors of Schistosoma mansoni thioredoxin glutathione reductase | Q962Y6 | purified TGR, DTNB reduction, TNB absorbance 405 nm | Potency, µM (highest dose often 114 µM), actives largely listed as inhibitors | 360,000 compounds, 3% hits | AID 485364; note: nearly all actives have a fitted effect of over 60% in size
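TGR 20 nM + NADPH 100 uM (dispensed conc.), cpd preinc 15 min RT; start with NADPH (500 uM addition) then DTNB (15 mM addition). Kinetic TNB absorbance, 405 nm filter. Four-parameter Hill fit across titration.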
Tb PYK inh: blocks Trypanosoma brucei pyruvate kinase | Potency, µM (top dose mostly 76.8 µM), usual class: inhibitors | TbPYK enzyme, Kinase-Glo Plus ATP luminescence, 45 min | Q57TT1 | 410,000 compounds, 0.12% hits; note: nearly all actives have a fitted effect of over 50% in size
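T. brucei PYK with substrate was exposed to pin-transferred compounds across a concentration series, then started with 130 uM ADP (final). After 45 min at room temperature, Kinase-Glo Plus luminescence was read, normalized and curve-fitted.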
Numbers stand for hits; . = inactive; ? = inconclusive; / = no result given; [ ] = dose if it differs, or a comment. Unless noted, calls come from the whole dose curve; as a rule, active = well fitted curve in the direction sought with a large enough effect; inconclusive = small, poorly fitted or top-dose-only effect, or another doubt; inactive = no such curve, though single readings can be large; an effect the other way counts as inactive or inconclusive.

SMILES	LmPK inhibitor	RE007 growth inh	Sm TGR block	Tb PYK inh
CC(C)CCNc1nc(-c2ccco2)c2c(c1C#N)CCCC2	.	.	40µM	.
Cc1cc2cc(C(c3nnnn3Cc3ccco3)N3CCCCC3)c(=O)[nH]c2cc1C (configuration not stated)	.	.	40µM	.
CCCOc1ccc(C2C(C(=O)/C=C/c3ccco3)=C(O)C(=O)N2CCN2CCOCC2)cc1OC (configuration not stated)	.[11.5 µM]	.	8.9µM	.
CC(=O)c1sc(NC(=O)c2ccc(Br)o2)nc1C	.	.	.	.
COC(=O)/C(=C/c1cn(C(C)=O)c2ccccc12)[N+](=O)[O-]	.	.	3.55µM	.
COc1ccc(N2CSC3=C(C#N)C(c4cccs4)CC(=O)N3C2)cc1 (configuration not stated)	.	.	22µM	.
Cc1ccc(C(=O)O)cc1NC(=S)NC(=O)Cc1ccccc1	.	.	.	.
COc1ccc(-n2c(=O)c3ccccc3n(Cc3cccc(C)c3)c2=O)cc1	/	/	.	.
COc1ccc(/C=N/n2c(C3CCCCC3)n[nH]c2=S)c(OC)c1	.	.	.	.
CCN(CC)S(=O)(=O)c1nnc(NC(=O)COc2ccc(C)cc2)s1	/	/	.	.
CCNc1c(NC(=O)c2cc(OCC)c(OCC)c(OCC)c2)c(=O)oc2ccccc12	/	/	.	.
COc1ccc2ccc3c(c2c1)N=C[C@]1(O3)N(C)c2ccccc2C1(C)C	.	.	28.2µM	.
CCOC(=O)c1[nH]c(C)c(/C(O)=C2\C(=O)C(=O)N(CCN3CCOCC3)C2c2ccco2)c1C (configuration not stated)	.	.	/	.
OCCC1CN(Cc2nc3c(s2)CCCC3)CCN1Cc1ccccc1 (configuration not stated)	.	.	35.5µM	.
COc1ccccc1C(=O)Nc1ccc2nc(N3CCC(C)CC3)cc(C)c2c1	/	/	.	.
CCOc1cc(C(=O)Nc2ccncc2)cc(OCC)c1OCC	.	.	.	.
COc1ccc(-n2nc(C#N)c(Cl)cc2=O)cc1	.	?	2.5µM	.
Cc1[nH]nc2c1C(c1ccc(F)cc1)C(C#N)=C(N)O2 (configuration not stated)	.	.	.	.
N#C/C(=C/c1ccc(N2CCCCCC2)o1)c1ccc(Cl)cc1	.	25µM	?	?
COc1ccc(C)cc1NC(=O)COC(=O)c1ccc([N+](=O)[O-])o1	.	.	.	.
CCOC(=O)c1ccccc1NC1CC(=O)N(c2ccccc2C)C1=O (configuration not stated)	.	.	3.5µM	.
Cc1cccc(C2c3[nH]c4ccccc4c3CCN2Cc2cccn2-c2ncccn2)c1 (configuration not stated)	.	.	/	.
Cc1ccc(Cc2nc(-c3ccccn3)no2)cc1	.	.	.	.
Cc1c(C(=O)Nc2ccc3c(c2)OCCO3)cnn1C	.	.	.	.
CCCCCC(=O)N(O)C1CC(=O)N(c2ccccc2)C1=O (configuration not stated)	.	10µM	?	.
SMILES	LmPK inhibitor	RE007 growth inh	Sm TGR block	Tb PYK inh
CN1CSC2=C(C#N)C(c3cccc(OCc4ccccc4)c3)CC(=O)N2C1 (configuration not stated)	.	.	.	?
CC(=O)NC[C@@H]1CN(c2ccc(N3CCOCC3)c(F)c2)C(=O)O1	/	/	/	.
CCn1c(-c2ccccc2)c[nH]c1=S	14µM	.	.	?
CC(=O)Oc1cc2c(C(=O)NCCCN3CCOCC3)c(C)oc2c2ccccc12	.	.	35µM	.
C=CC[C@@H](CC(=O)N[C@H](CO)Cc1ccccc1)C(=O)NCCOC(=O)[C@@H](CC=C)CC(=O)OC(C)(C)C	/	.	/	.
O=C(CSc1ccc2ccccc2c1)NCCc1ccc(O)c(O)c1	.	.	11µM	32µM
C[C@@H]1CN([C@H](C)CO)C(=O)c2cc(Br)cnc2O[C@@H]1CN(C)C(=O)c1cccc(F)c1	/	.	/	.
O=C(Cc1cccc([N+](=O)[O-])c1)NCc1nc2cccnc2n1Cc1ccc(F)cc1	/	/	.	.
CCOc1ccccc1CNC(=O)c1cnc2sc(N3CCCC3)nn2c1=O	/	/	.	.
C/C=C\C=C/C(=O)Nc1cccc(C2=NOC3(C2)C[C@H](C(N)=O)N(C(=O)Cc2ccc([N+](=O)[O-])cc2)C3)c1 (some centres not stated)	.	.	1.1µM	?
O=C(Cn1ncc2c3ccccc3n(Cc3cccc(Cl)c3)c2c1=O)NCCC1=CCCCC1	/	/	.	.
O=C(Nc1ccc(OC(=O)c2ccco2)cc1)c1ccco1	14µM	?	.	.
CCOCCCn1c(-c2ccc(Cl)cc2)n[nH]c1=S	?	.	.	8.91µM
Cc1ccc(S(=O)(=O)Cc2ccc(C(=O)O)o2)cc1	.	.	22µM	.
CC/C=C\[C@H](O)[C@H](O)C1=C(C)C(=O)[C@]2(O1)C(=O)N[C@@](OC)(C(=O)c1ccccc1)C2O (some centres not stated)	.	.	39.8µM	.
Cc1cccc(S(=O)(=O)N[C@@H]2CC[C@@H](CCNS(=O)(=O)c3ccccc3F)O[C@@H]2CO)c1	/	.	/	/
COc1ccc(OC)c(NC(=O)c2c(NC(=O)CNCc3ccco3)sc3c2CCC3)c1	.	.	.	.
Cc1cccc(-c2noc(CSc3nc(-c4ccc(F)cc4)cc(=O)[nH]3)n2)c1	/	/	.	.[15.4 µM]
CCOC(=O)c1cccc(NC(=O)CN2C(=O)c3ccccc3Sc3ncccc32)c1	/	/	.	.
Fc1ccc(C[n+]2csc3ccccc32)cc1	.	.	.	?
Cc1cc([N+](=O)[O-])c2c(c1C)C1C=CCC1C(c1ccccn1)N2 (configuration not stated)	.	/	22µM	/
O=C1CCCc2cc(S(=O)(=O)NCC3CCC(C(=O)NCc4ccc(F)cc4)CC3)ccc2N1 (configuration not stated)	/	/	?	.
CNC(=S)N/N=C(\C)c1ccccc1	.	.	5.62µM	.
COc1cc(CN2CCNC(=O)C2CC(=O)NCCC2=CCCCC2)cc(OC)c1 (configuration not stated)	.	.	40µM	.
COc1ccc([C@]23Cc4cc(OC)c(OC)cc4C(O2)c2c(c4ccccc4oc2=O)O3)cc1	.[11.5 µM]	/	4µM	/
SMILES	LmPK inhibitor	RE007 growth inh	Sm TGR block	Tb PYK inh
CC(C)Oc1ccc(C(=O)NC(=S)Nc2ccc(Cl)c(C(=O)O)c2)cc1	.	.	40µM	.
CC(C)(C)CC(C)(C)SSc1n[nH]c(=S)s1	/	.	/	?
Cc1ccc(C)n1-c1nnc(N2CCCC(C(=O)NCc3cccc(F)c3)C2)s1 (configuration not stated)	/	/	.	.
Clc1cccc(N2CCN(c3nnnn3-c3ccccc3)CC2)c1	.	.	.	.
Cc1cc(N=NC(=O)c2ccccc2)ccc1O	.	.	11µM	.
CCCCn1c(N)c(N(CCOC)C(=O)c2ccc(-c3ccc(Cl)cc3)o2)c(=O)[nH]c1=O	/	.	45µM	.
CCc1cccc(CC)c1NC(=O)CN(C)S(=O)(=O)c1ccc2c(c1)n(C)c(=O)c(=O)n2C	/	/	.	.
